Assay results taken from PubChem BioAssay AID1851 (National Center for Advancing Translational Sciences (NCATS), 2009).
Hit rate of the full screen: of about 16,000 compounds, about 5,800 (36%) were called active. Another 23% or so got no clear call; they are omitted. Some of the results follow. A number with no mark means an inactive call. The call rests on the fitted dose curve; in most records, active means well fitted curve in the direction sought with a large enough effect; inconclusive means small, poorly fitted or top-dose-only effect, or effect the other way; inactive means no such curve, though single readings can be large or run the other way.

target: Cytochrome P450 2C19 (Homo sapiens) (UniProt P33261); test: Cytochrome panel assay with activity outcomes; conditions: recombinant CYP, pro-luciferin dealkylation, luminescence, p450-cyp2c19; series mostly up to 57.1 µM
On the % scale 0 is the no-effect control and ±100 the full control effect.

Chain of Cytochrome P450 2C19 (Homo sapiens) (P33261 whole entry, looked up): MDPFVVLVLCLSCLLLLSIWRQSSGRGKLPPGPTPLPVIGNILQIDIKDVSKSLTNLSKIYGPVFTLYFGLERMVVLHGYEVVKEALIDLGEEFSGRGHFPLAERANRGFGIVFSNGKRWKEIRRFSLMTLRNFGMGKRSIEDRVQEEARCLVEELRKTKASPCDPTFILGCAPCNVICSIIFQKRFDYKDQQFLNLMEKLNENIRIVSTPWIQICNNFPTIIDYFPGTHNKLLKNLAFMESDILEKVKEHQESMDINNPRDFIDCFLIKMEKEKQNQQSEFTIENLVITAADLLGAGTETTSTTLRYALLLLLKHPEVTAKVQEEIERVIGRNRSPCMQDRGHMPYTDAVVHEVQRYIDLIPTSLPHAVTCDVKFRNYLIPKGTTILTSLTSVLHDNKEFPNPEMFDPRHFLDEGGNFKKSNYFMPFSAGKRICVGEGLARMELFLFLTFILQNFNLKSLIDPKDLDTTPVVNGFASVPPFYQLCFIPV

SMILES | AC50 | activity, negative = inhibition
COc1cccc2c1[C@@H]1CN(CCCCn3c(=O)[nH]c4c(sc5ncc(-c6ccccc6)nc54)c3=O)C[C@H]1CO2 | inactive | –
COc1cc(/C=C(/C#N)c2nc3ccccc3[nH]2)ccc1Oc1ncccc1[N+](=O)[O-] | 3.98 µM (active) | –
COc1ccc(NC(=O)N2CC[C@@]3(CCCN(C(=O)c4cccn4C)C3)C2)cc1 | inactive | –
CS(=O)(=O)N1CCC2(CCN(c3ccccc3)CC2)CC1 | inactive | –
COCCNC(=O)c1ccc2c(c1)nc(C)n2-c1cc(OC)c(OC)c(OC)c1 | inactive | –
O=C(NNC(=O)c1ccccc1)C(=O)N1CCCCC1 | inactive | –
COc1ccc(-n2cccc2C=O)cc1OC | inactive | –
Cc1ccc(CNC(=O)Cc2csc(Nc3nc(=S)[nH]c4ccccc34)n2)cc1 | 2.24 µM (active) | –
Cc1ccc2nc(Nc3nc(-c4ccccc4)cc(=O)[nH]3)nc(C)c2c1 | 3.16 µM (active) | –
Cc1nnsc1SCC(=O)O | inactive | –
CCC(=O)OCc1c(C(F)(F)F)nn(C)c1Sc1ccc(F)cc1 | 1.41 µM (active) | –
CC(=O)c1cccc(NC(=O)CCC2CCCC2)c1 | 3.55 µM (active) | –
Cc1ccccc1S(=O)(=O)O[C@@H]1NS(=O)(=O)c2ccccc21 | – | 24% [at 11.4 µM]
COC(=O)[C@H]1C[C@@H]1[C@H](NC(=O)c1ccccc1)c1ccccc1 | 7.94 µM (active) | –
Cc1cc(Cl)ccc1OCC(=O)NCc1ccncc1 | 1.26 µM (active) | –
COc1ccc(C(=O)N2CCCCC2)cc1S(=O)(=O)Nc1ccccc1 | inactive | –
O=C(CSc1nnc(CNc2ccc(F)cc2)o1)N1c2ccccc2Sc2ccccc21 | 2.82 µM (active) | –
CCCCSc1nc(C)cc(C)c1S(=O)(=O)c1ccccc1C | 0.562 µM (active) | –
CCCCCCCOC1(c2ccccc2)OC(=O)c2ccccc21 (configuration not stated) | 3.55 µM (active) | –
CN(c1ccccc1)c1ccc(/C=c2\s/c(=C(/C#N)C(=O)C(C)(C)C)n(Cc3ccco3)c2=O)cc1 | 1.78 µM (active) | –
CSc1nncc(/C(C)=N\Nc2ccccc2)n1 | 5.01 µM (active) | –
Cc1ncc(N=Nc2ccccc2Cl)c(-c2ccccc2)n1 | 14.1 µM (active) | –
COC(=O)[C@@]1(Cc2ccccc2)[C@H]2c3cc(C(=O)N4CCCC4)[nH]c3C[C@H]2CN1C(=O)c1ccccc1 | 0.501 µM (active) | –
Cc1cc(C(C)(C)CC(C)(C)C)ccc1OCCOCC[N+](C)(C)Cc1ccccc1 | inactive | –
C[C@H](NCCc1ccc(O)cc1)[C@@H](O)c1ccc(O)cc1 | inactive | –
COc1cccc(/C=N/NC(=O)c2c(-c3ccccc3)noc2C)c1 | 2 µM (active) | –

SMILES | AC50 | activity, negative = inhibition
CC(C)(C)n1nc(-c2ccc(Cl)cc2)c2c(N)ncnc21 | 2 µM (active) | –
O=C(c1ccco1)N1CCC2(CC1)CN(Cc1cc(C(F)(F)F)cc(C(F)(F)F)c1)C2 | inactive | –
COc1cnc(-c2ccccc2)nc1Oc1cccc(C)c1 | 7.94 µM (active) | –
c1cc(-c2sc(-c3ccncc3)c(-c3ccncc3)c2-c2ccncc2)ccn1 | 1.58 µM (active) | –
CC(=O)OC[C@H]1O[C@@H](O/N=C(\C)CCN2CCc3nc(-c4ccccc4)c(-c4ccccc4)cc3C2)[C@H](OC(C)=O)[C@@H](OC(C)=O)[C@H]1OC(C)=O | – | 6.61% [at 11.4 µM]
CCOc1ccc(C2=Nn3c(nnc3-c3ccco3)SC2)cc1 | 3.16 µM (active) | –
O=C(CSc1nnc(-c2ccccc2)n1-c1ccccc1)c1cccs1 | 0.631 µM (active) | –
O=C(O)CN1CCN(Cc2ccccc2)C1=O | 6.31 µM (active) | –
OC[C@@H]1O[C@H](O)[C@@H](Cl)[C@H](O)[C@@H]1O | inactive | –
COC(=O)c1c(C)[nH]c(C)c1C(=O)c1ccccc1Cc1ccccc1 | inactive | –
CO[C@]1(NC(=O)[C@H](C(=O)O)c2ccc(O)cc2)C(=O)N2C(C(=O)O)=C(CSc3nnnn3C)CO[C@H]21 | – | 2.09% [at 25.6 µM]
Nc1nonc1-n1nncc1-c1ccccc1 | 6.31 µM (active) | –
Cc1cc(-c2cc(C)c(O)c(C(C)(C)C)c2)cc(C(C)(C)C)c1O | 1 µM (active) | –
CSc1nc(O)c(Cc2ccccc2)c(=O)[nH]1 | inactive | –
COc1ccc(CNC(=O)c2cnc(C)cn2)cc1 | 14.1 µM (active) | –
CCOC(=O)c1c(C)nc2sc3c(=O)n(-c4ccc(C)cc4)cnc3c2c1-c1ccc(OC)cc1 | 1.26 µM (active) | –
COc1ccc(C(=O)CN2CCN(c3ccc(F)cc3)CC2)cc1OC | 14.1 µM (active) | –
O=C(/C=C\C=C/c1ccc2c(c1)OCO2)N1CCCCC1 | inactive | –
CN(C)CCCN=c1c2ccccc2n(C)c2[nH]c(=O)n(C)c(=O)c12 | – | 31% [at 11.4 µM]
O=C(O)c1cccc2cccc(-c3cccc4cccc(C(=O)O)c34)c12 | – | -9.27% [at 11.4 µM]
O=C1COC(c2ccccc2O)=NN1CCCN1CCCC1 | – | 43.2% [at 11.4 µM]
CCNc1ncc2nc(-c3cn(C)c4ccccc34)c(=O)n(C)c2n1 | inactive | –
O=C(/C=C/c1ccccc1)NC(NC(=S)Nc1ccc(Cl)cc1)C(Cl)(Cl)Cl (configuration not stated) | 3.55 µM (active) | –
COc1ccc(-c2nc3cnc(N4CCNCC4)nc3n(C3CC3)c2=O)cc1 | inactive | –
Cc1ccccc1OCC(O)Cn1c(NCc2ccccc2)nc2c1c(=O)[nH]c(=O)n2C (configuration not stated) | inactive | –
Cc1ccc(-n2nc3ccc(NC(=O)c4ccc5c(c4)OCO5)cc3n2)cc1 | inactive | –

SMILES | AC50 | activity, negative = inhibition
CCCCC1=NN2C(=N)CC(=O)N=C2S1 | inactive | –
COC(=O)Cc1c(C)nc2nc(NCc3ccccc3OC)[nH]n2c1=O | inactive | –
CCOc1ncccc1C(=O)OCC(=O)Nc1cc(C)ccc1C | 5.01 µM (active) | –
CCOC(=O)C1=C[C@@]2(CC)CCCN3CCc4c(n1c1ccccc41)[C@H]32 | inactive | –
CC(=O)NCCn1c(SCC(=O)NCc2ccco2)nc2ccccc2c1=O | 1.12 µM (active) | –
CN(c1ccc(C(=O)NCc2ccccn2)cc1)S(C)(=O)=O | inactive | –
Cc1ccc(NC(=O)c2ccccc2C(=O)O)cc1C | – | -34.4% [at 11.4 µM]
CCC(C)NC(=O)C1CCN(C(=O)c2ccccc2)CC1 (configuration not stated) | inactive | –
CC(=O)Nc1ccc(C(=O)NNC(=O)CCc2ccccc2)cc1 | inactive | –
N#Cc1cc(N)ccc1Sc1ccc(Cl)cc1 | 3.16 µM (active) | –
NCCNC(=O)c1ccc(Cl)cc1 | inactive | –
Cc1ccc(Oc2ncc(CN3CCOCC3)s2)cc1 | 1.78 µM (active) | –
COc1ccc(COc2ccsc2C(=O)Nc2ccc(Cl)c(Cl)c2)cc1 | 7.94 µM (active) | –
Cn1cnc([N+](=O)[O-])c1Sc1nc(N)nc2c1ncn2Cc1ccccc1 | – | 21.2% [at 11.4 µM]
COc1ccc(C(=O)N2CCC3(CCCN(CC(C)C)C3)CC2)cc1 | inactive | –
CCOc1[nH]n(-c2ccc(Cl)cc2)c(=O)c1C=Nc1ccc(O)cc1 | inactive | –
COc1ccc2[nH]cc(CCNc3cc(-c4cccc(C#N)c4)ncn3)c2c1 | 7.94 µM (active) | –
Cc1noc(C)c1-c1nccc(NCc2cccnc2)n1 | 25.1 µM (active) | –
Cc1cc(Cc2c(C)c(C)c(Cc3cc(C)cc(C(C)(C)C)c3O)c(C)c2C)c(O)c(C(C)(C)C)c1 | – | 37.4% [at 11.4 µM]
O=C1CC[C@](CCc2nc3ccccc3[nH]2)(c2ccccc2)C(=O)N1 | – | -21.5% [at 11.4 µM]
Cc1ccc(C2C3=C(CCCC3=O)Nc3nc(SCC(=O)NCc4ccco4)[nH]c(=O)c32)cc1 (configuration not stated) | inactive | –
O=C(Cn1c(-c2cscn2)nc2ccccc21)Nc1cc(F)ccc1F | 3.16 µM (active) | –
c1ccc2cc(NCNc3ccc4ccccc4c3)ccc2c1 | 2.51 µM (active) | –
COc1ccc(C2C(C#N)=C(N)Oc3n[nH]c(C)c32)cc1CN1CCN(c2ccc(F)cc2)CC1 (configuration not stated) | 5.01 µM (active) | –
O=C(C1CCN(S(=O)(=O)c2cccc3nsnc23)CC1)N1CCc2ccccc21 | 14.1 µM (active) | –
Cc1ccc(-c2cc(C(=O)NN=C3CCCC3)c3ccccc3n2)cc1 | 28.2 µM (active) | –

SMILES | AC50 | activity, negative = inhibition
COc1ccccc1-c1nccc(NCc2cccc(C)c2)n1 | 10 µM (active) | –
c1csc(CNc2cc(-c3ccoc3)ncn2)c1 | 10 µM (active) | –
CC1(C)OC(C(N)=O)C(C(N)=O)O1 (configuration not stated) | inactive | –
C[C@@H]1C(=O)N(C)C(=O)c2nc[nH]c21 | inactive | –
O=C(CCCn1c(=S)[nH]c2cc3c(cc2c1=O)OCO3)N1CCN(c2ccccc2)CC1 | 10 µM (active) | –
CCOc1ccc(-n2ccnc2SCC(=O)Nc2nnc(CC)s2)cc1 | 8.91 µM (active) | –
COC(=O)c1[nH]c2cc(OC)ccc2c1NC(=O)c1nonc1C | inactive | –
Nc1nnc(SCCOc2cccc(Br)c2)s1 | 3.98 µM (active) | –
O=C(CSc1nnnn1-c1ccccc1)NCc1cccs1 | 0.891 µM (active) | –
CCn1nccc1C(=O)Nc1nc2ccccc2n1CCN1CCCCC1 | inactive | –
O=C(CN1CCc2ccccc21)NC(=O)NCc1ccco1 | 7.94 µM (active) | –
COc1ccc(-n2c(=O)c(-c3cccs3)nc3cnc(N4CCOCC4)nc32)cc1 | inactive | –
O=C(NCc1ccccc1)c1onc(CSc2ccc(F)cc2)c1C(=O)NCCCN1CCOCC1 | 12.6 µM (active) | –
N#C/C(=C/c1ccc(N2CCCC2)c([N+](=O)[O-])c1)c1nc2ccccc2[nH]1 | 1.26 µM (active) | –
COc1ccccc1C(=O)Nc1cc2c(ccc3ccccc32)oc1=O | inactive | –
COC(=O)Nc1nc2ccc(C(=O)c3cccs3)cc2[nH]1 | inactive | –
COc1ccc(CCN(C)CCc2ccc(OC)c(OC)c2)cc1OC | inactive | –
CN(Cc1ccco1)c1nc(-c2ccccc2C(F)(F)F)nc2ccccc12 | 7.94 µM (active) | –
O=c1[nH]cc(CS(=O)(=O)Cc2c[nH]c(=O)[nH]c2=O)c(=O)[nH]1 | – | 41% [at 11.4 µM]
CC(C)Cn1c(SCC(=O)c2c(N)n(C)c(=O)n(C)c2=O)nc2ccccc21 | 7.94 µM (active) | –
O=C(Nc1nc(-c2ccccc2)cs1)c1cccc([N+](=O)[O-])c1 | 1.58 µM (active) | –
CNC(=O)/C=C1\NC(C)(C)Cc2c1ccc1ccccc21 | 2.51 µM (active) | –
CC1=NN(c2ccccc2)C(=O)C1 | inactive | –
Cn1c(C(=O)O)c(CC(=O)NCc2cccnc2)c2ccccc21 | inactive | –
